Active and inactive are the calls of the source. The calls were made as follows: active = hit-call score of the fitted dose curve at least 0.9, where 1 is the maximum; inactive = score below 0.9.
What was measured:
[1] = ATG_CRE_CIS: Attagene CIS-FACTORIAL HepG2 Assay for human cAMP Responsive Element (CRE) binding protein 3 (AID 2282926); details: HepG2 CRE cis-reporter, Attagene multiplexed mRNA; actives raise or lower the signal
Summary of the method: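 Transfected HepG2 were treated for 24 hours, then RNA was extracted and reporter cDNA amplified with sequence-specific primers. Labelled fragments were separated by capillary electrophoresis, and the CRE signal was fitted bidirectionally with DMSO as baseline.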

[2] = target: CCAAT/enhancer-binding protein beta (Homo sapiens) (UniProt P17676); assay: ATG_C_EBP_CIS: Attagene CIS-FACTORIAL HepG2 Assay for human CCAAT/Enhancer Binding Protein (C/EBP) beta (AID 2282927); details: HepG2 Attagene cis-factorial transcription factor reporter; actives raise or lower the signal
Summary of the method: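 Endogenous C/EBPb-driven reporter transcripts measured in transfected human HepG2 cells at 24 h via RT-PCR and capillary electrophoresis of labelled fragments. Activity fitted in both directions relative to DMSO baseline.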

[3] = ATG_CMV_CIS: Attagene CIS-FACTORIAL HepG2 Assay for human CMV (Internal Marker) (AID 2282928); details: HepG2 CMV promoter reporter, transcription factor profiling; actives raise or lower the signal;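 also: endpoint acts as a background internal control marker rather than a target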
Summary of the method: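 Cell system: HepG2, transiently transfected multiple reporter units under cis promoters. Exposure: 24 h. Detection: RT-PCR, FAM labeling, HpaI digestion, capillary electrophoresis. Analysis: bidirectional, DMSO baseline.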

[4] = ATG_DR4_LXR_CIS: Attagene CIS-FACTORIAL HepG2 Assay for human Liver X Receptor (LXR), DR4 submotif (AID 2282929); details: HepG2 Attagene DR4 cis-reporter, mRNA transcription; actives raise or lower the signal
Summary of the method: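 Transiently transfected HepG2 liver cells; cis-regulated reporters; 24 h dosing. RT-PCR plus CE read-out of reporter mRNA. DMSO baseline, bidirectional curve fitting.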

[5] = ATG_AP_1_CIS: Attagene CIS-FACTORIAL HepG2 Assay for human Activator Protein 1 (AP-1) (AID 2282931); details: HepG2 Attagene cis-factorial AP-1 reporter mRNA; actives raise or lower the signal
Summary of the method: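 We transfected HepG2 cells transiently with a set of cis-regulated reporter transcription units, dosed them for 24 h, and quantified reporter mRNA via RT-PCR and capillary electrophoresis, scoring gain or loss of signal relative to DMSO.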

[6] = ATG_AP_2_CIS: Attagene CIS-FACTORIAL HepG2 Assay for human Activator Protein 2 (AP-2) (AID 2282932); details: HepG2 AP-2 cis-reporter, Attagene transcription factor profiling; actives raise or lower the signal
Summary of the method: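 HepG2, transient MRTU transfection, cis-regulated reporters; 24 h compound exposure; RNA isolated, RT-PCR, 6-FAM labelling, HpaI digest, CE fluorescence. DMSO = negative control/baseline, bidirectional fit.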

[7] = ATG_BRE_CIS: Attagene CIS-FACTORIAL HepG2 Assay for human Bone Morphogenetic Protein (BMP) Response Element (BRE) (AID 2282933); details: HepG2 BMP response element reporter, Attagene transcription factor profiling; actives raise or lower the signal
Summary of the method: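 Read-out: reporter mRNA induction quantified by RT-PCR and capillary electrophoresis after 24 h chemical exposure of transfected HepG2 cells. Endogenous factor activity on the BMP response element; gain or loss fitted against DMSO baseline.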

[8] = target: Retinoic acid receptor alpha (Homo sapiens) (UniProt P10276); assay: ATG_DR5_RAR_CIS: Attagene CIS-FACTORIAL HepG2 Assay for human Retinoic Acid Receptor Alpha (RARE), DR5 submotif (AID 2282934); details: HepG2 Attagene cis-factorial RARE DR5 reporter, mRNA; actives raise or lower the signal;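 as to AC50: reporter responds to endogenous RAR alpha beta and gamma in HepG2 not RARA alone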
Summary of the method: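 Reporter transcripts from a DR5-regulated unit, measured via RT-PCR plus capillary electrophoresis, reflect endogenous RAR activity in transiently transfected human HepG2 liver cells. Exposure lasted 24 h; gain or loss of signal scored against DMSO.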

[9] = target: Transcription factor E2F1 (Homo sapiens) (UniProt Q01094); assay: ATG_E2F_CIS: Attagene CIS-FACTORIAL HepG2 Assay for human E2F Transcription Factor 1 (AID 2282935); details: HepG2 Attagene cis-reporter, E2F reporter RNA transcripts; actives raise or lower the signal
Summary of the method: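 Cis-element reporter mRNA induction in transiently transfected HepG2, 24 h exposure. Activity fitted in both directions relative to DMSO negative control.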

[10] = ATG_E_Box_CIS: Attagene CIS-FACTORIAL HepG2 Assay for human Enhancer Box (E-box) (AID 2282936); details: HepG2 E-box cis-reporter transcription, actives raise or lower the signal
Summary of the method: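 Cells: HepG2 (human liver), transient MRTU transfection. Exposure 24 h. RNA → oligo(dT) RT → PCR → 6-FAM label → HpaI → CE. Activity fitted both directions relative to DMSO.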

[11] = ATG_EGR_CIS: Attagene CIS-FACTORIAL HepG2 Assay for human Early Growth Response 1 (EGR1) (AID 2282938); details: HepG2 Attagene CIS-FACTORIAL EGR reporter mRNA; actives raise or lower the signal
Summary of the method: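 Multiplexed cis-reporter system in human hepatoma HepG2 cells, transiently transfected. Cells are dosed for 24 h; reporter transcripts are amplified, fluorescently tagged and sized by capillary electrophoresis, with DMSO as negative control.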

[12] = ATG_M_19_CIS: Attagene CIS-FACTORIAL HepG2 Assay for M19 Transcription Factor (Internal Marker) (AID 2282939); details: HepG2 Attagene CIS-FACTORIAL M19 internal marker reporter; actives raise or lower the signal
Summary of the method: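 Readout: fluorescent reporter-transcript fragments by capillary electrophoresis after RT-PCR. Human HepG2 liver cells carried transfected MRTU constructs reporting endogenous transcription-factor activity; exposure 24 h. Gain or loss of signal fitted relative to DMSO.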

[13] = ATG_ERE_CIS: Attagene CIS-FACTORIAL HepG2 Assay for Estrogen Response Element (ERE) (AID 2282940); details: HepG2 ERE cis-reporter, Attagene RNA transcript; actives raise or lower the signal
Summary of the method: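 Readout: reporter mRNA induction by RT-PCR, FAM-labelled primer extension, HpaI digestion and capillary electrophoresis, 24 h after dosing transfected HepG2 cells. Endogenous transcription factors act on cis-element-regulated reporters. Gain or loss fitted against DMSO.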

[14] = ATG_Ets_CIS: Attagene CIS-FACTORIAL HepG2 Assay for human Erythroblast Transformation Specific (ETS) (AID 2282941); details: HepG2 ETS cis-reporter transcription, actives raise or lower the signal
Summary of the method: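 After transient cis-reporter transfection, HepG2 cells receive test chemical for 24 h. Reporter mRNA levels, measured by RT-PCR and capillary electrophoresis fluorescence, are analysed bidirectionally relative to the DMSO baseline.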

[15] = target: Hepatocyte nuclear factor 3-beta (Homo sapiens) (UniProt Q9Y261); assay: ATG_FoxA2_CIS: Attagene CIS-FACTORIAL HepG2 Assay for human Forkhead box A2 (FOXA2) (AID 2282942); details: HepG2 cis-reporter transcription factor activity, 24 h; actives raise or lower the signal
Summary of the method: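 Multiplexed cis-element reporter assay in transiently transfected HepG2. Twenty-four hours post-dosing, RNA was reverse-transcribed, amplified, FAM-labelled, HpaI-digested and separated by CE. Activity gain or loss relative to DMSO.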

[16] = ATG_FoxO_CIS: Attagene CIS-FACTORIAL HepG2 Assay for human Forkhead box O (FoxO) (AID 2282943); details: HepG2 Attagene cis-reporter, FoxO element, mRNA; actives raise or lower the signal
Summary of the method: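 Endogenous transcription factor activity read from multiplexed cis-promoter reporter transcripts in transiently transfected HepG2, 24 h after dosing. Reporter RNA measured via RT-PCR plus capillary electrophoresis of FAM-labeled products; gain or loss relative to DMSO.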

[17] = ATG_GATA_CIS: Attagene CIS-FACTORIAL HepG2 Assay for human GATA Binding Protein (AID 2282944); details: HepG2 GATA cis-element reporter, Attagene multiplex mRNA; actives raise or lower the signal
Summary of the method: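 Read-out: fluorescent reporter mRNA fragments resolved by capillary electrophoresis after RT-PCR. Human liver HepG2 cells carried transiently transfected cis-regulated reporter constructs; chemicals incubated 24 h; gain or loss of signal fitted relative to DMSO.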

[18] = ATG_GLI_CIS: Attagene CIS-FACTORIAL HepG2 Assay for human Zinc Finger Protein GLI1 (AID 2282945); details: HepG2, Attagene cis-factorial reporter mRNA, GLI element; actives raise or lower the signal
Summary of the method: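 Bidirectional curve fits relative to DMSO, using reporter mRNA levels from RT-PCR plus capillary electrophoresis. Cells were HepG2 transiently carrying cis-regulated reporter constructs, harvested 24 h after dosing.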

[19] = target: Aryl hydrocarbon receptor (Homo sapiens) (UniProt P35869); assay: ATG_Ahr_CIS: Attagene CIS-FACTORIAL HepG2 Assay for human Aryl Hydrocarbon Receptor (Ahr) (AID 2282930); details: HepG2 AhR cis-factorial reporter transcription; actives raise or lower the signal
Summary of the method: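 Reporter mRNA levels, quantified by RT-PCR and fluorescent capillary electrophoresis, reflect endogenous AhR transcriptional activity in HepG2 cells carrying transfected cis-promoter reporter constructs. Readout at 24 h post-dose; gain or loss fitted against DMSO baseline.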

[20] = ATG_M_61_CIS: Attagene CIS-FACTORIAL HepG2 Assay for M61 Transcription Factor (Internal Marker) (AID 2282937); details: HepG2 Attagene CIS-FACTORIAL M61 internal marker reporter; actives raise or lower the signal
Summary of the method: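 Multiplexed reporter mRNA assay, HepG2 human hepatoma cells, 24 h treatment. Signal: FAM-labelled, HpaI-digested RT-PCR fragments by CE. Fit: bidirectional, baseline DMSO.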

Measured: AC50

Chain of Retinoic acid receptor alpha (Homo sapiens) (P10276 whole entry, looked up): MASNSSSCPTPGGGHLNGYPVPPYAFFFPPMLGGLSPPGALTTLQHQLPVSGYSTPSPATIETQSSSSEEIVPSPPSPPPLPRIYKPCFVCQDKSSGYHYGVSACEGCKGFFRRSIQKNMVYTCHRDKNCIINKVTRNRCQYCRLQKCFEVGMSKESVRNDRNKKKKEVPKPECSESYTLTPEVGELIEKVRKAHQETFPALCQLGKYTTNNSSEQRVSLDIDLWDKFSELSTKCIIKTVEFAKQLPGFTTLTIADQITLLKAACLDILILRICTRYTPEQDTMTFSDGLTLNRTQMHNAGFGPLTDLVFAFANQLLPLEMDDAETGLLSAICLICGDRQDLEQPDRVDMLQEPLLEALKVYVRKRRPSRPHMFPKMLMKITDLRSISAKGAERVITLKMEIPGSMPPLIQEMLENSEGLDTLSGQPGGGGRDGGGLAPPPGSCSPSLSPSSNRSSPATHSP
Chain of CCAAT/enhancer-binding protein beta (Homo sapiens) (P17676 whole entry, looked up, the tested form may be a part): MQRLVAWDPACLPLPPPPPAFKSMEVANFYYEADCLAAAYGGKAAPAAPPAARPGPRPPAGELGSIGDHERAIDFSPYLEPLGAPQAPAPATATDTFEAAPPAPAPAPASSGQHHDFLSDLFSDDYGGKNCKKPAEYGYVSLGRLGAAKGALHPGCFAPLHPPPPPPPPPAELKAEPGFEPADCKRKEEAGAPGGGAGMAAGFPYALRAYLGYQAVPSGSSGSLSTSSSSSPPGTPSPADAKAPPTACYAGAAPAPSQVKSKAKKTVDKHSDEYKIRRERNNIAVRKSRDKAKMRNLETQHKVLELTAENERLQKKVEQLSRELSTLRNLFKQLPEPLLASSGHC
Chain of Hepatocyte nuclear factor 3-beta (Homo sapiens) (Q9Y261 whole entry, looked up): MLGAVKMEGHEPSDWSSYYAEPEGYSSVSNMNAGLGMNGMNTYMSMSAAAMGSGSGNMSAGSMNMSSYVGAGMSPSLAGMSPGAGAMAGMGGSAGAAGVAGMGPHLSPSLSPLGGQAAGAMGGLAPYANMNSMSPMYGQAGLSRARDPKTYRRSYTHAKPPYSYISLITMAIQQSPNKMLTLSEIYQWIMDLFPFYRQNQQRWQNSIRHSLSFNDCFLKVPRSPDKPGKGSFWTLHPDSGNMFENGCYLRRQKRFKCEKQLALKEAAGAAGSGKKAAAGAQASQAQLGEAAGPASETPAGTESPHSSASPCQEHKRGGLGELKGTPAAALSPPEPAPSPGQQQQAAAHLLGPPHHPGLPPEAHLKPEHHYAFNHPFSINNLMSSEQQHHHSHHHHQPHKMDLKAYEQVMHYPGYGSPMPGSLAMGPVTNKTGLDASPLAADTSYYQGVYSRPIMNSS
Chain of Aryl hydrocarbon receptor (Homo sapiens) (P35869 whole entry, looked up): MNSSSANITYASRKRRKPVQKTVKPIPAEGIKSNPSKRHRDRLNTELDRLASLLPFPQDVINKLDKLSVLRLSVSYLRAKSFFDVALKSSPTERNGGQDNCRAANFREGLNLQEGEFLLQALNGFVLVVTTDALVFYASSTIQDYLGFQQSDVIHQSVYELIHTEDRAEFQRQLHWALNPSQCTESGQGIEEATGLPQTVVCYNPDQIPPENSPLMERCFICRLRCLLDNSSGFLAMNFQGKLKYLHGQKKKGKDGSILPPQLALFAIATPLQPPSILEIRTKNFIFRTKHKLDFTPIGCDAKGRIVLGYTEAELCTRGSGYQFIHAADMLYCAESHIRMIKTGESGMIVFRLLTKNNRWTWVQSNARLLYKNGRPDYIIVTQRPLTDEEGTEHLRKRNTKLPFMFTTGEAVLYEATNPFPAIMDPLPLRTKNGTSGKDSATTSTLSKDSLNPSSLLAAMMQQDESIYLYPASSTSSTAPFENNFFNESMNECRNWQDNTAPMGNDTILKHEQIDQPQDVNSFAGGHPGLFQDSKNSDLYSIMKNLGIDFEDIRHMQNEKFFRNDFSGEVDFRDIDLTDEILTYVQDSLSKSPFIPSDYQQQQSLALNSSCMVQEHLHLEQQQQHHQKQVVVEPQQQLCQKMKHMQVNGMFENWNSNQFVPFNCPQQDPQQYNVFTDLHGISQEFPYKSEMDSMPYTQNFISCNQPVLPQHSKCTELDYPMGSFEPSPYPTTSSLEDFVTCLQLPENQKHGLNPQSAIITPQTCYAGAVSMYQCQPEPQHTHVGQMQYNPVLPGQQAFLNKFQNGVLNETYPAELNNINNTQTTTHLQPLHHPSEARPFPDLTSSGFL
Chain of Transcription factor E2F1 (Homo sapiens) (Q01094 whole entry, looked up): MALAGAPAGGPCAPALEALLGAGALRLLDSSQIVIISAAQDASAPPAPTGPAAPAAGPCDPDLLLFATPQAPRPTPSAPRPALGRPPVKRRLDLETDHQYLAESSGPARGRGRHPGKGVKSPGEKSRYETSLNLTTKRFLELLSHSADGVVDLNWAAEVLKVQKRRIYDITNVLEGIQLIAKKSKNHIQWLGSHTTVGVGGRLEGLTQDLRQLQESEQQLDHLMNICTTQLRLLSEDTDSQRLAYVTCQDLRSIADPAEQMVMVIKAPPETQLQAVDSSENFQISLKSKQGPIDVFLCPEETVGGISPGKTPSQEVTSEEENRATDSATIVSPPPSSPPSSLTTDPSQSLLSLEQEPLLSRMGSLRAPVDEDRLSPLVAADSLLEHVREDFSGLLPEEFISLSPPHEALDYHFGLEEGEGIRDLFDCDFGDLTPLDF

Cc1cccc([N+](=O)[O-])c1
inactive: [1] | [2] | [3] | [4] | [5] | [6] | [7] | [8] | [9] | [10] | [11] | [12] | [13] | [14] | [15] | [16] | [17] | [18]

C1CC2OC2CC1C1CO1 (configuration not stated)
inactive: [1] | [2] | [3] | [4] | [5] | [6] | [8] | [9] | [10] | [11] | [12] | [13] | [14] | [15] | [16] | [17] | [18]

CCSC(=O)N(CC)C1CCCCC1
inactive: [1] | [2] | [3] | [4] | [19] | [5] | [6] | [9] | [10] | [11] | [12] | [13] | [14] | [15] | [16] | [17] | [18]

CC(C)C(=O)OCC(C)(C)C(OC(=O)C(C)C)C(C)C (configuration not stated)
active: [13] 63.6 µM
inactive: [1] | [2] | [3] | [4] | [5] | [6] | [8] | [9] | [10] | [20] | [11] | [12] | [14] | [15] | [16] | [17] | [18]

CO/C=C(/C(=O)OC)c1ccccc1COc1cccc(C(F)(F)F)n1
active: [4] 7.46 µM | [11] 28.8 µM
inactive: [1] | [2] | [3] | [19] | [5] | [6] | [8] | [9] | [10] | [12] | [13] | [14] | [15] | [16] | [17] | [18]

N#Cc1ccc(N(CC(N)=O)CC(F)(F)F)cc1C(F)(F)F
active: [8] 1.56 µM | [11] 25.3 µM
inactive: [1] | [2] | [3] | [4] | [19] | [5] | [6] | [9] | [10] | [12] | [13] | [14] | [15] | [16] | [17] | [18]

CCNc1nc(NC(C)C)nc(SC)n1
inactive: [1] | [2] | [3] | [4] | [19] | [5] | [6] | [9] | [10] | [11] | [12] | [14] | [15] | [16] | [17] | [18]

Source: PubChem BioAssay (EPA / NIEHS)
